Test results taken from ChEMBL document CHEMBL4888484, “Replenishing the malaria drug discovery pipeline: Screening and hit evaluation of the MMV Hit Generation Library 1 (HGL1) against asexual blood stage Plasmodium falciparum ,using a nano luciferase reporter read-out” (2022).
About 540 (0.36%) of roughly 150,000 compounds showed an effect of 50% or more. The full list was thinned out, with strong results kept by preference.

System: Plasmodium falciparum
Assay: Primary screen in NF54 nanoGlo assay, in single point, at 2uM, 72h; a lower Z score goes with more inhibition
Format: functional, Erythrocyte
Conditions: timepoint 72 hour

Structure (SMILES)	% Inhibition	Z score
CCc1noc(C)c1C(=O)Nc1sc2c(c1C(N)=O)CCCCC2	-23%	2.07
Oc1nc(-c2cccc(C(F)(F)F)c2)sc1-c1ccccc1	59%	0.06
CCOc1ccc2ccccc2c1C(=O)Nc1cc(C)nn1-c1nc2c(c(=O)[nH]1)CCC2	92%	-17
CC1(C)CCCN1S(=O)(=O)c1onc(C2CC2)c1Cl	-3%	0.41
Cc1ccc(-c2ccc(C(=O)Nc3cccnc3)o2)cc1Cl	-2%	0.25
COc1cc(C(=O)Nc2ccc(Nc3ccc(C)nn3)cc2)cc(OC)c1OC	13%	-2.29
CN(Cc1ccc2ccn(C)c2c1)C[C@H]1CCCCO1	-2%	0.4
CCOc1ccc(NC(=O)Cc2c(O)nc3ccccc3c2O)cc1	-9%	1.39
CC(NCC(C)N1CCOCC1C)c1cnn(C(C)C)c1 (stereo not drawn)	1%	-0.14
CCCCN(CCCNC(=O)[C@H]1CCCN(c2ncnc3onc(C)c23)C1)Cc1ccccc1	5%	-0.69
Fc1cccnc1N1CCOC2(CCC2)C1	-15%	1.72
O=S(=O)(Nc1cccc2cccnc12)c1cccs1	55%	-5.93
Cc1ccc(C(=O)Nc2cc3c4c(c2)C2CCCC2CN4CC2CCCC32)cc1 (stereo not drawn)	57%	-4.94
Cc1ccccc1OC[C@@H](O)CN(C(C)C)C(C)C	-2%	0.31
CN1CCC(Oc2nc3ccc(F)cc3o2)CC1	-11%	1.44
Cc1cc(NC(=O)c2ccc3c(c2)C(=O)N(C[C@H]2CCCO2)C3=O)no1	-8%	1.45
CC(C)(C)n1cnc(C(=O)N2CCCC23CCCCC3)n1	0%	-0.06
O=C(O)C[C@@H]1CN(C(=O)c2ccc3c(c2)OCO3)C[C@@H]1c1c[nH]nn1	-3%	0.47
CC(C)C(=O)N[C@@H](N1CCCCCC1)C(Cl)(Cl)Cl	-15%	2.02
Cc1cccc2[nH]c(COCC(=O)NC[C@H]3CCCN(C)C3)nc12	14%	-1.8
Cc1cc(C)cc(-n2c(=O)c3sccc3n(CC(=O)Nc3ccc(N(C)C)cc3)c2=O)c1	51%	1.43

Structure (SMILES)	% Inhibition	Z score
COc1ccc(-c2cc3c(=O)n(CCNC(=O)Cc4ccc(F)cc4)ccn3n2)cc1	-7%	1.17
CC(C)c1cc(-c2nc(-c3ccccn3)no2)[nH]n1	-11%	1.24
COc1ccc(-c2cc(C(=O)N[C@H]3CCN(c4ccc(=O)[nH]n4)C3)c(C)n2C)cc1	82%	-5.36
CC(C)CC[C@@H](CCNCCN(C)C)c1ccc(Cl)cc1	90%	-10.16
Cc1cn2nc(C(=O)NCCc3ccccc3)cc2c(=O)[nH]1	3%	-0.45
COCCCNC(=O)c1cc(Br)ccc1Br	-3%	0.44
Cc1cc(NC(=O)C(=O)NC2CC(C)CC(C)(C)C2)n(-c2nc3c(c(=O)[nH]2)CCC3)n1 (stereo not drawn)	85%	-13.4
CC1CC(C(=O)NCCCn2cn[nH]c2=O)CC(C)(C)C1 (stereo not drawn)	0%	0.05
CCCCN(CC)C(=O)Nc1cc(Cl)c(OC)cc1OC	1%	-0.07
CCC(=O)N1c2ncnn2C(c2ccc(C)cc2)CC1c1ccccc1 (stereo not drawn)	3%	-0.41
FC(F)(F)c1ccc(N2CCC(n3ccnn3)CC2)nn1	0%	-0.04
COc1ccc(-c2n[nH]c3c2[C@@H](c2ccc(OCc4ccccc4F)cc2)CC(=O)O3)cc1	-7%	1.23
COc1ccc(C(=O)CN2C=CCC=C2c2nc(-c3ccc(Cl)cc3)cs2)cc1	75%	-6.73
Cc1cccc(OCCN2C(=O)N[C@@]3(CCCCc4ccccc43)C2=O)c1	4%	-0.78
Cc1ccc(Oc2nc(N3CCOCC3)nc3c2CN(S(=O)(=O)c2cccc(Cl)c2)CC3)cc1	8%	-1.2
O=C(O)C1(NCc2cc(-c3ccc(Cl)cc3)no2)CCCC1	11%	-1.27
c1ccc(CN2CC[C@H](N3CCOCC3)C2)cc1	3%	-0.34
CCCN1CCn2nc(-c3nc4cc(OC)ccc4[nH]3)cc2C1	-3%	0.27
Cn1c(C(=O)Nc2cc(F)ccc2NC(=O)c2ccccn2)cc(Cl)c1Cl	-27%	2.71
C[C@@]1(C(=O)NCc2ccccc2)Cn2nc(-c3ccccc3)cc2C(=O)N1c1ccc2c(c1)OCCO2	52%	-8.25
Cc1cc(C)c(CNC(=O)c2cnn(C)c2C)c(=O)[nH]1	-9%	1.13

Structure (SMILES)	% Inhibition	Z score
FC(F)(F)[C@H]1CCCN(c2nc(-c3cccnc3)nc3ccccc23)C1	8%	-0.64
O=C(c1ccccc1)C1C(c2ccccc2)N1C(=O)c1cccc(Cl)c1 (stereo not drawn)	-7%	0.84
Cc1ccc(-n2cnc3c2CCN(C(=O)C(=O)Nc2c4c(nn2C)CCCC4)C3)cc1	-13%	1.99
O=C(c1n[nH]c2c1CCCCCC2)N1CCC(c2nc(C3CCOCC3)no2)CC1	-3%	0.4
Cc1ccc(CN(C(=O)c2ccccc2C)c2cccc(CC(=O)NCCN3CCCC3)c2)cc1	-9%	1.17
COCCCN(Cc1ccc(C(O)(c2ccc(OC)cc2)c2ccc(OC)cc2)o1)Cc1ccccc1OC	3%	-0.38
Cc1nc(N)nc(C(F)(F)F)c1Br	-1%	0.16
COc1cc(C)c2[nH]c3c(c(=O)c2c1)CN(CC(=O)Nc1ccc(F)c(C)c1)CC3	43%	-1.61
COc1cccc(C(=O)Nc2c3c(nc4ccccc24)CCCC3)c1	1%	-0.12
CC1(C)C(NCC(O)COc2ccc(F)c(F)c2)[C@@H]2CCC[C@@H]21 (stereo partly drawn)	61%	-6.95
COc1cccc(S(=O)(=O)N2CCC(c3cc(N)on3)CC2)c1	19%	-2.95
CCOC(=O)c1nsc(Cl)c1Cl	4%	-0.44
Cc1oc(-c2cccc(F)c2)[n+]([O-])c1C	5%	-0.64
CCN1CCCCc2cc(C(=O)N[C@H]3CCS(=O)(=O)C3)sc21	-2%	0.2
O=C(CC1CCC(F)(F)CC1)Nc1ccc2c(c1F)CCNC2	-13%	1.83
C=CCn1ncc(-c2cn([C@@H](CC)c3cc(C)ccn3)nn2)c1C	10%	-1.39
CCN(Cc1nc(C(N)=O)no1)Cc1c(F)cccc1Cl	-6%	1.04
Cc1cc(C(=O)N[C@@H]2COC(C)(C)C2)n(C2CCOCC2)n1	3%	-0.34
COc1ccc(CN2C[C@H]3CC[C@@H](C2)N(CC=C(C)C)C3)cc1CN(C)C	-17%	1.87
Fc1ccc(N2CCN(c3nn4cnnc4c4ccccc34)CC2)cc1	-10%	1.31
CCN(CCn1cccn1)Cc1cncn1C1CC1	-7%	1.49

Structure (SMILES)	% Inhibition	Z score
CC(O)CC(C)(C)CNC1CCCc2occc21 (stereo not drawn)	36%	0.84
Cc1nc2cc(NC(=O)[C@@]3(C)CCCN(C(=O)c4ccccc4)C3)ccc2o1	55%	-8.5
O=C(c1nc2ccccc2[nH]1)N1CCN(c2ccccc2F)CC1	-1%	0.23
CCc1cc(-c2cccc(C(=O)N3C[C@@H]4CC[C@H](C3)C(=O)N4)c2)nc(C)n1	-4%	0.67
Cc1ccc(Nc2ccc(N3CCNCC3)nn2)nc1	47%	-6.37
Brc1ccc(-c2csc(Cc3nc(-c4ccc(Br)cc4)cs3)n2)cc1	-3%	0.3
Cc1ccc(NC(=O)c2c(C)nc3sc(C(=O)NCc4ccccc4)c(N)c3c2-c2cccnc2)c(C)c1	21%	-3.35
CNc1nc(NCCc2ccccc2)nc2ccccc12	83%	-8.48
CCOc1ccc([C@@]2(O)CN3C=CC=CC3=[N+]2c2ccccc2)cc1	-39%	4.59
Cc1ccc(S(=O)(=O)N(CC(=O)N[C@@H](C)c2ccccc2)c2cccc(Br)c2)cc1	50%	-1.08
CCc1c(C(=O)N2CCC(c3ccnn3CCO)CC2)cnn1-c1cccc(Cl)c1	-3%	0.24
C[C@@H](c1cccnc1)N(C)Cc1nc2c(s1)CCC2	-18%	3.45
CC(NCCn1cccn1)C(=O)N1c2ccccc2CC1C (stereo not drawn)	62%	1.55
Cc1nnc(CN2CCC[C@H](c3nc(C(C)C)cs3)C2)s1	-8%	1.01
COc1ccc(-c2cc3n(n2)C[C@@](C)(C(=O)NCc2ccccc2)N(Cc2ccccc2Cl)C3=O)cc1	17%	-2.69
O=C(Nc1nc2c(s1)CN(S(=O)(=O)c1c(F)cccc1F)CC2)c1ccco1	-5%	0.7
Cc1ccc(C)c(C(=O)N[C@@H](C)c2nc(-c3cccnc3)cs2)c1	0%	-0.01
CCN(CCN(C)C)C(=O)c1cccc(-c2ncccc2C)c1	-6%	0.81
CN(CC(F)(F)F)C(=O)CN1C(=O)c2ccccc2C(C)(C)C1=O	2%	-0.16
COCC(C)(C)c1noc(-c2ccc(C(F)(F)F)c(=O)[nH]2)n1	-6%	0.62
COC(=O)[C@H](CS(=O)(=O)Nc1cc(C)n(C)n1)c1ccccc1	3%	-0.46
